# Assay results as given in PubChem BioAssay AID624331 (National Center for Advancing Translational Sciences (NCATS), 2012).
# Records with an inconclusive call do not appear. Calls of active or inactive are those of the source. Calls come from the whole dose curve; as a rule, active = well fitted activation curve with a large enough effect; inconclusive = small, poorly fitted or top-dose-only effect; inactive = no such curve, though single readings can be large or run the other way.
# Test: qHTS assay for re-activators of p53 using a Luc reporter: Hit Validation with no p53 Expressed; for activity change, positive = activation: 0% is about no effect
# Conditions: p53-null cells, luciferase reporter counter-screen; series mostly up to 46.1 µM; activity change, positive = activation: at the top concentration
# In short: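 Without p53 expression, cells (1000/well, Opti-MEM + 10% FBS) were exposed 24 h at 37 deg C to compounds in a 1:5 series from 10 mM stock (top 46.1 µM in well). Luminescent signal read 10 min after Amplite addition; actives flag unspecific activation.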
# Potency is the fitted concentration of half-maximal effect.
Compound,"activity change, positive = activation",Potency
Cc1cc(C(=O)NC2CCCCC2)c(C)n1-c1ccc(F)cc1,27.4% (inactive),
O=C(O)C1C2C=CC(C2)C1C(=O)Nc1ccccc1Br (stereo not given),-31.3% (inactive),
CCOC(=O)c1c(NC(=O)CN2CCCc3ccccc32)sc(C)c1C,75.3% (inactive),
COc1cc(C(=O)NCC(=O)Nc2c(C)cccc2C)ccc1OCc1ccccc1,-7.54% (inactive),
O=C(NC1CC1)c1cccc(NC(=O)c2cn3ccccc3n2)c1,-15.6% (inactive),
O=C(COC(=O)c1ccc(-c2nnc(-c3ccccc3)o2)cc1)c1ccccc1,,146 nM (active)
Cc1ccc(N2C(=O)c3ccccc3C2C(=O)c2cc(C)ccc2O)cc1 (stereo not given),-38.5% (inactive),
O=S(=O)(N/N=C/c1ccccc1OCc1ccc(Cl)cc1)c1ccccc1,-19.1% (inactive),
CC(C)OC(=O)CCCCCN1C(=O)CSC1=S,-21.6% (inactive),
NC(=O)c1cc(Cl)ccc1OCC(=O)Nc1ccc2c(c1)OCO2,58.5% (inactive),
Cc1ccc(/C=C(\C#N)C(=O)NCC2CCCO2)o1 (stereo not given),-20.6% (inactive),
C=C[C@@H]1c2cc(C)ccc2N(S(=O)(=O)c2ccc(C)cc2)[C@H](c2ccccc2C(F)(F)F)C1(C#N)C#N,13.3% (inactive),
Cc1ccccc1-c1noc(N)c1C#N,-35.5% (inactive),
CN1CCc2c(sc(NC(=O)C3COc4ccccc4O3)c2C(N)=O)C1 (stereo not given),-38.2% (inactive),
Cc1cc(C)n2cc(CSc3nc4ccccc4s3)nc2n1,-26.5% (inactive),
Cc1ccc2c(c1)C(N1CCCC1=O)CC(c1ccco1)N2 (stereo not given),31.7% (inactive),
O=C(Nc1ccc(-c2nc3cc(Cl)ccc3c(=O)o2)cc1)c1ccco1,-27.4% (inactive),
CC(C)CNC(=S)Nc1ccc(Oc2ccccc2)cc1,48.1% (inactive),
O=C(CCN1C(=O)/C(=C/c2ccccc2Cl)SC1=S)N1CCOCC1,-4.6% (inactive),
O=C(Nc1ccc(Cl)cc1C(F)(F)F)c1ccccc1,-19.7% (inactive),
